HDAC3 inh – blocks human histone deacetylase 3; O15379; recombinant HDAC3, fluorogenic peptide/trypsin coupled, fluorescence; inhibition, % at 8.3 µM; hit rate 0.15% among 320,000; AID 2718; in the data active means inhibition above about 26%, passing the limit was not always enough
Target sequence (O15379 whole entry, looked up): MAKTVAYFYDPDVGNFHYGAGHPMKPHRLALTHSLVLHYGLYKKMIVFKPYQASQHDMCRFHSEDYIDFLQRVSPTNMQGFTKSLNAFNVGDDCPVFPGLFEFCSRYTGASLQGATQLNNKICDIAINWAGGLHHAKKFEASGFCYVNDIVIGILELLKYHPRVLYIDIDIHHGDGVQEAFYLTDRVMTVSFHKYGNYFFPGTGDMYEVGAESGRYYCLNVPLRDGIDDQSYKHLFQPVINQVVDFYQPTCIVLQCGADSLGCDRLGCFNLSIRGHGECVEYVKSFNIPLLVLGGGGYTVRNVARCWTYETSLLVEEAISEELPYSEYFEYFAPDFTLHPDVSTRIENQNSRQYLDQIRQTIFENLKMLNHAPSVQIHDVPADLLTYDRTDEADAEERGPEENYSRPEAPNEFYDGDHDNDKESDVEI
Yeast superoxide – yeast age-related superoxide inhibition as caloric restriction mimetic; S. cerevisiae aged cells, superoxide DHE fluorescence; stronger effect = lower value; superoxide response (% of plate mean), % at 10 µM; hit rate 0.18% among 330,000; AID 2690;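 active means superoxide response under a set limit, about three screen SD below normal, cut at about 65% in these data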;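 further: yeast aged for seven days with compound at 30 °C before DHE staining; 100% = average MFI of all compound-treated wells on the plate with controls excluded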
HIF act – HIF pathway transcriptional activation. U2OS HRE-luciferase reporter, luminescence; normalized: DMSO 0%, desferrioxamine 100%. activation, % at 7.5 µM (by protocol). hit rate 0.32% among 300,000;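 active means mean activation of at least 10% of the iron chelator positive control signal, with at least half of replicates also reaching 10%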
LANA-H2B inh – blocks KSHV LANA binding to histone H2A/H2B; Q9QR71; cell-free LANA-H2A/H2B peptide, fluorescence polarization; inhibition, % (concentration not given with the values); hit rate 0.6% among 320,000; AID 2629; in the data active means inhibition mostly above about 10%, no sharp cut-off; inactive means mostly below about 6.7%
An asterisk follows results filed as active. Sampled rows, rich in hits. Any-hit rate of the full collection: about 1.2%.

How did O=C(c1ccc2c(c1)N(Cc1ccccc1)C(=O)CS2)N1CCOCC1 do in these assays?
HDAC3 inh: 2; Yeast superoxide: 84; HIF act: -1; LANA-H2B inh: 1

Results for CCC(=O)NC(c1ccco1)c1cc(Cl)c2cccnc2c1O (stereo unspecified) ?
HDAC3 inh: 5; Yeast superoxide: 93; HIF act: 2; LANA-H2B inh: -2

How did CCCCc1c(C)nc(N)[nH]c1=O do in these assays?
HDAC3 inh: 0; Yeast superoxide: 95; HIF act: 20*; LANA-H2B inh: -5

Results for CCc1c(C)nc(SCC(=O)N2CC(C)OC(C)C2)[nH]c1=O (stereo unspecified) ?
HDAC3 inh: 2; Yeast superoxide: 93; HIF act: -1; LANA-H2B inh: -3

What do the screens show for `O=C(N/N=C/c1cccs1)C(=O)N1CCCC1`?
HDAC3 inh: 5; Yeast superoxide: 97; HIF act: 0; LANA-H2B inh: 15*

What do the screens show for `CC1(C)Cc2ccccc2C(C(=O)c2ccccc2)=N1`?
HDAC3 inh: -1; Yeast superoxide: 130; HIF act: 0; LANA-H2B inh: -2

What do the screens show for `CCOC(=O)C(NC(=O)CCl)(Nc1sc(C)c(CC)c1C#N)C(F)(F)F` (stereo unspecified)?
HDAC3 inh: 9; Yeast superoxide: 100; HIF act: 0; LANA-H2B inh: -8

What do the screens show for `CCOC(=O)c1cc(-c2ccccc2)sc1NC(=O)CSc1nncs1`?
HDAC3 inh: 2; Yeast superoxide: 101; HIF act: 0; LANA-H2B inh: 4

How did COc1ccc(NC(=O)CNC(=O)Cc2cccc3ccccc23)c(OC)c1 do in these assays?
HDAC3 inh: -2; Yeast superoxide: 99; HIF act: 93*; LANA-H2B inh: -2

What do the screens show for `Clc1ccc(C(c2ccccc2Cl)C(Cl)Cl)cc1` (stereo unspecified)?
HDAC3 inh: 6; Yeast superoxide: 107; LANA-H2B inh: -5

How did Cc1ccc(OCC(=O)OCC(=O)Nc2ccc3c(c2)OCO3)cc1C do in these assays?
HDAC3 inh: 0; Yeast superoxide: 117; LANA-H2B inh: -6

Results for Cc1nn(C(C)(C)C)c(N)c1-c1ccccc1 ?
HDAC3 inh: 4; Yeast superoxide: 96; HIF act: 0; LANA-H2B inh: 3

How did O=C(COc1ccc([N+](=O)[O-])cc1)Nc1ccc(N2CCN(C(=O)c3ccco3)CC2)cc1 do in these assays?
HDAC3 inh: 0; Yeast superoxide: 86; HIF act: 0; LANA-H2B inh: 28*

Results for CCCC1CCC(c2nc(-c3cccnc3)no2)CC1 (stereo unspecified) ?
HDAC3 inh: 5; Yeast superoxide: 100; HIF act: 1; LANA-H2B inh: 3

Results for CCOC(=O)c1ccccc1NC(=O)Cc1ccc(S(=O)(=O)N2CCCC2)s1 ?
HDAC3 inh: 3; Yeast superoxide: 102; LANA-H2B inh: -1

What do the screens show for `CCc1ccc(CN(C)C(=O)C2CCC(=O)N(CCc3ccc(OC)cc3)C2)nc1` (stereo unspecified)?
HDAC3 inh: -6; Yeast superoxide: 79; HIF act: 0; LANA-H2B inh: 29*

How did COc1ccc(C2=NN3C(=O)c4c(ccc(OC)c4OC)C3C2)cc1 (stereo unspecified) do in these assays?
HDAC3 inh: -2; Yeast superoxide: 102; HIF act: 0; LANA-H2B inh: 38*

What do the screens show for `CCc1cccc(NC(=O)CSC2=NS(=O)(=O)c3ccccc32)c1`?
HDAC3 inh: 36*; Yeast superoxide: 68; HIF act: 1; LANA-H2B inh: -7

How did CCC(=O)NC(c1ccccc1OC)c1ccc2cccnc2c1O (stereo unspecified) do in these assays?
HDAC3 inh: 6; Yeast superoxide: 70; HIF act: 35*; LANA-H2B inh: -8

What do the screens show for `COc1ccc(N2C(=O)[C@@H]3C(c4cccnc4)=NO[C@@H]3C2=O)cc1`?
HDAC3 inh: -2; Yeast superoxide: 95; HIF act: 30*; LANA-H2B inh: 5

Results for COc1ccc(NC(=O)CSc2nnc(-c3ccc(C)cc3)n2N)cc1 ?
HDAC3 inh: 1; Yeast superoxide: 86; HIF act: 0; LANA-H2B inh: -5

Results for COc1cc(C(=O)ON=C2C(C)=CC(=O)C=C2C)cc(OC)c1OC ?
HDAC3 inh: -5; Yeast superoxide: 93; HIF act: -1; LANA-H2B inh: 0

Results for O=C(Nc1cc(S(=O)(=O)Nc2ccc(Cl)cc2)ccc1O)c1ccc(S(=O)(=O)N2CCCCCC2)cc1 ?
HDAC3 inh: -3; Yeast superoxide: 103; HIF act: 0; LANA-H2B inh: -4

How did O=C(CCc1ccccc1)NC(c1cccs1)c1cc(Cl)c2cccnc2c1O (stereo unspecified) do in these assays?
HIF act: 102*

Compound activity: PubChem BioAssay, several laboratories
